Bioassay records from PubChem.
G9a block – blocks human histone lysine methyltransferase G9a; hit rate 8.8% among 350,000; AID 504332; G9a H3K9 monomethylation, AlphaScreen, 2 h; Q96KQ7; Potency, µM (series often up to 102 µM), without a hit: at the top dose activity, negative = inhibition, usual class: inhibitors; note: potency is the fitted concentration of half-maximal effect; % is set by controls: 0 for no effect and ±100 for the full control effect; nearly all actives have a fitted effect of over 75% in size
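Using a bead-based AlphaScreen, monomethylated H3K9 product from 2 h room-temperature reactions (G9a 20 nM, peptide 500 nM, SAM 20 uM) was detected with 0.5 ug/mL rabbit anti-H3K9me1 antibody.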
JMJD2A Tudor – blocks the human JMJD2A Tudor domain; hit rate 4.4% among 390,000; AlphaScreen JMJD2A-Tudor / H3K4me3 peptide binding; AID 504339; O75164; Potency, µM (highest dose often 114 µM), for inactives: at the top dose activity change, negative = inhibition, most hits filed as inhibitors; note: potency is the fitted concentration of half-maximal effect; % is set by controls: 0 for no effect and ±100 for the full control effect; nearly all actives have a fitted effect of over 50% in size
CtBP-E1A inh – blocks the CtBP interaction with E1A | AlphaScreen GST-E1A/His-CtBP binding, 1536-well; stronger effect = lower value | activity change, % (test concentration not listed) | hit rate 0.49% among 340,000; in the data active = activity change below about -65%; inconclusive = mostly about -30% to -63%; note: % is set by controls: 0 for no effect and ±100 for the full control effect
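Homogeneous bead-based format: GST-tagged E1A captured on glutathione donor beads, His-tagged CtBP on nickel acceptor beads; compounds precede bead addition by 2 h at 37 °C.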
Six1-Eya2 inh – blocks human Six1 binding to Eya2; Q15475+O00167; hit rate 0.56% among 360,000; activity change, % (concentration not given with the values); AlphaScreen GST-Six1/His-Eya2 binding, biochemical; stronger effect = lower value; in the data active = activity change below about -65%; inconclusive = mostly about -30% to -63%; note: % is set by controls: 0 for no effect and ±100 for the full control effect
Target sequence (O00167 whole entry, looked up): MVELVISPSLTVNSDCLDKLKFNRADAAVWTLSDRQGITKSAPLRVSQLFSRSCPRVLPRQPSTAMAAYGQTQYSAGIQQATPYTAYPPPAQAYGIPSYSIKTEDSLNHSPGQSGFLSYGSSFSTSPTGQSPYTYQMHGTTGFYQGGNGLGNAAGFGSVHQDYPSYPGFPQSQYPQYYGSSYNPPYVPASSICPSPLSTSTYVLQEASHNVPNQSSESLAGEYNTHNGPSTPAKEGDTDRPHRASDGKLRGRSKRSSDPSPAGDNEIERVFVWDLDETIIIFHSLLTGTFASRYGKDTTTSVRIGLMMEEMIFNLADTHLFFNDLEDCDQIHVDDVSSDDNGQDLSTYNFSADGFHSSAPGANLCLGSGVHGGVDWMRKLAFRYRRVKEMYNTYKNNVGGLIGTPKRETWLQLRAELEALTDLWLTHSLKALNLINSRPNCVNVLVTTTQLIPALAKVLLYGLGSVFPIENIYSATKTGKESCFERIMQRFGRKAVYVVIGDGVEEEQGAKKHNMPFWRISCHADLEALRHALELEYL
Target sequence (Q15475 whole entry, looked up): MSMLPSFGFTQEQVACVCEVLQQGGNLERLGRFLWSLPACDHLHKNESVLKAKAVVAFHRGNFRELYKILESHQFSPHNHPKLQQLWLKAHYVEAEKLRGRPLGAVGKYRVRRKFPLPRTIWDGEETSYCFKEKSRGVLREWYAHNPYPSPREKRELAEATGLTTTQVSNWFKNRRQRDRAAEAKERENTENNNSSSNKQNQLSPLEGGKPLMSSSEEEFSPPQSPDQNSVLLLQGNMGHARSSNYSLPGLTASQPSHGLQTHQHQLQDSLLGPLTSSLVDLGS
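Homogeneous AlphaScreen proximity assay pairing GST-Six1 with His-tagged Eya2 (added as 5X mix: 250 nM and 500 nM) in 50 mM Tris pH 8.0, 300 mM NaCl, 1 mM TCEP. Glutathione donor and nickel acceptor beads; 1 h, 37 °C, dark.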
BAZ2B block – inhibitors of human BAZ2B bromodomain; Potency, µM (top dose mostly 114 µM), without a hit: top-dose activity change, negative = inhibition, actives largely listed as inhibitors; AlphaScreen BAZ2B-H3K14Ac peptide displacement; AID 504333; hit rate 4.4% among 360,000; note: potency is the fitted concentration of half-maximal effect; % is set by controls: 0 for no effect and ±100 for the full control effect; nearly all actives have a fitted effect of over 60% in size
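Compounds, titrated to a top concentration of 110 uM, were incubated 30 min at room temperature with preformed BAZ2B/acetyl-K14 H3 peptide complex (50 nM each). Proximity signal was measured by AlphaScreen after 20 min with beads.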
HP1b binding inh – blocks HP1-beta chromodomain binding to methylated histone tails | P83916 | AlphaScreen HP1-beta / biotin-H3K9me3 peptide binding | Potency, µM (top dose mostly 114 µM), for inactives: at the top dose activity change, negative = inhibition, actives largely listed as inhibitors | hit rate 0.56% among 390,000 | AID 540317; note: potency is the fitted concentration of half-maximal effect; nearly all actives have a fitted effect of over 70% in size
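Compound inhibition of the preformed complex between 50 nM HP1-beta and 50 nM biotinylated H3K9me3 peptide was read by AlphaScreen. Buffer was PBS pH 7.4 with 0.01% Tween-20. Incubations ran 30 min at room temperature, with 10 ug/mL donor/acceptor beads.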
* hit, by the source's call; ? = inconclusive; · = no result given; [ ] = another dose, or the depositor's remark. This is a sample that favours compounds with a hit; in the whole collection about 10% have one here. Unless noted, calls come from the whole dose curve; as a rule, active = well fitted inhibition curve with a large enough effect; inconclusive = small, poorly fitted or top-dose-only effect; inactive = no such curve, though single readings can be large or run the other way.

SMILES	G9a block	JMJD2A Tudor	CtBP-E1A inh	Six1-Eya2 inh	BAZ2B block	HP1b binding inh
COc1cc(C(=O)C(=O)N2CCN(c3ccccc3)CC2)cc2ccccc12	·	·	-8	?	·	·
COCCOC(=O)c1[nH]c2c(c1C)C(=O)CC(c1ccccc1)C2 (stereo not drawn)	-7%[59 µM]	-14%	6	-1	3%	15%
CC1Cc2ccccc2N1C(=O)c1ccc(N2CCCCC2)c([N+](=O)[O-])c1 (stereo not drawn)	32µM*	40µM*	-11	?	32µM*	?
COc1ccccc1-n1nc(-c2ccccc2)c2cnc3cc(C(F)(F)F)ccc3c21	1%[59 µM]	-18%	·	·	·	19%
COc1cccc(CN2CCN(C(=O)c3cccc4ccccc34)CC2)c1OC	?	4µM*	3	-3	56µM*	20µM*
CN(C)c1ccc(CNC(=O)CCCn2ccc3cc(S(=O)(=O)N4CCCC4)ccc32)cc1	8.9µM*	?	·	·	?	-13%
O=c1[nH]c(CN2CCN(c3ccccc3O)CC2)nc2scc(-c3ccccc3Cl)c12	4%[59 µM]	?	-14	-10	-31%	23%
CCOC(=O)C1CCN(Cc2nnnn2CCc2ccccc2)CC1	·	2%	9	12	-8%	58%
Clc1ccccc1N1CCN(Cc2ccco2)CC1	·	-22%	·	-1	-4%	29%
CN1c2ccccc2C(C)(C)C12C=Nc1c(ccc3ccccc13)O2 (stereo not drawn)	·	?	16	-2	50µM*	0%
N#CC(=C1CCCC1)c1nc(-c2ccccc2)cs1	?	139%	24	39	74%	104%
O=C(Cc1cc(=O)[nH]c(=O)[nH]1)NCCN1CCOCC1	?	2%	0	6	9%	39%
CNC(=S)N1N=C(c2ccc(Br)cc2)CC1c1ccc(Br)cc1 (stereo not drawn)	-11%[59 µM]	-27%	-6	-11	-3%	22%
CC(=O)Oc1cccc(/C=c2\sc3nc(-c4ccco4)nn3c2=O)c1	?	50µM*	-3	-15	-35%	0%
Oc1ccc(NCc2ccccc2OCc2ccc(Cl)cc2)cc1	7.9µM*	?	·	·	-25%	5%
O=C(C(NS(=O)(=O)c1cccs1)c1ccccc1)N1CCN(c2ccccc2)CC1 (stereo not drawn)	45µM*	?	6	-6	?	4%
Fc1cccc(NC(=S)NNc2ccccc2)c1	50µM*	56µM*	-8	1	40µM*	?
C[n+]1ccccc1N1CCN(c2ccccc2Cl)CC1	4µM*	79µM*	-1	9	-14%	-1%
Cc1ccc(Sc2c(C)nn(C(C)(C)C)c2OC(=O)C(C)(C)C)cc1	18%[59 µM]	55%	·	·	52%	95%
O=C(NCCSc1ccccc1)c1ccccc1	-3%[12.7 µM]	1%	7	6	-3%	51%
CCCNC(=O)c1ccc(N2CCC3(CC2)CC(c2cccc(Br)c2)=NO3)c([N+](=O)[O-])c1	79µM*	-31%	-18	-20	?	21%
CCN(c1ccccc1)S(=O)(=O)c1ccc(C(=O)N(CCCN(C)C)c2nc3c(C)cccc3s2)cc1	·	45µM*	?	-29	28µM*	-19%
CCOC(=O)CN(Cc1cc(OC)cc(N(C)C)c1OC)C(=O)C1CC(CO[Si](C)(C)C(C)(C)C)=CN1C(=O)OC(C)(C)C (stereo not drawn)	·	?	·	·	·	-16%
CCN(c1ccccc1)S(=O)(=O)c1ccc(OC)c(NC(=O)Cc2ccccc2OC)c1	-17%[12.7 µM]	2%	0	-5	12%	32%
CCOC(=O)c1nsnc1NCCSC(=N)N	8.9µM*	-3%	·	-1	10%	15%
SMILES	G9a block	JMJD2A Tudor	CtBP-E1A inh	Six1-Eya2 inh	BAZ2B block	HP1b binding inh
O=C(NNC(=S)NC(=O)c1ccccc1[N+](=O)[O-])c1ccccc1	?	-3%	-1	0	11%	30%
CSc1ccccc1NC(=O)C(=O)c1c[nH]c2ccccc12	-34%	-30%	0	-5	-3%	4%
Cc1ccc(S(=O)(=O)N2CCN(C)CC2)cc1[N+](=O)[O-]	-35%[59 µM]	-17%	-2	-1	-6%	22%
Cc1ccc(S(=O)(=O)Nc2nc3c(s2)C(=O)CC(C)(C)C3)cc1	50µM*	-7%	-12	13	-37%	27%
Cc1cccc2cc(CN(CC(C)C)S(=O)(=O)c3ccccc3)c(=O)[nH]c12	14%	-22%	2	-1	-22%	34%
CCc1c(C(C)S(=O)(=O)c2ccc(C)cc2)[nH]c(=O)n1-c1ccc(OC(F)(F)F)cc1 (stereo not drawn)	10µM*	-23%	6	-13	-22%	61%
S=c1nc(C2CC2)n(-c2ccccc2)[nH]1	?	2.5µM*	2	9	-12%	23%
Cc1ccc(N=C2C(=O)Nc3ccc(C)c(Br)c32)cc1	1.3µM*	?	·	2	?	-18%
COCC(C)Nc1nc(C)c(C(C)=O)s1 (stereo not drawn)	45µM*	-1%[57.1 µM]	3	4	?	28%
Cc1c(Cl)cccc1NC(=O)CSc1ccc(-c2ccccn2)nn1	-6%[59 µM]	?	·	·	5%	70%
COc1ccc(CN(CCCN2CCOCC2)C(=O)Nc2ccccc2)cc1OC	17%	-25%	8	0	-3%	13%
O=[N+]([O-])c1ccc(-n2nncc2-c2ccc(Cl)cc2)cc1	-13%[59 µM]	?	-16	-15	?	-23%
CCOc1ccc(N(CC(=O)NC2CCCCC2)C(=O)Cn2nnc(-c3ccc(C)o3)n2)cc1	45µM*	-8%	-6	-11	-25%	3%
COc1ccc(NC(=O)c2cccs2)cc1OC	-1%[59 µM]	-5%	-2	-2	2%	21%
CCc1ccc(NC(=O)Nc2cn(C)c(=O)c3ccccc23)cc1	10µM*	-13%	·	·	-11%	31%
CN(C)CCCN1C(=O)C(=O)/C(=C(/O)c2ccc3c(c2)OCCO3)C1c1ccco1 (stereo not drawn)	-1%	·	·	·	2%	·
CCOC(=O)c1nnn(-c2nc(N3CCCC3)nc(N3CCCC3)n2)c1-c1ccccc1	1%[59 µM]	79µM*	0	0	-3%	-6%
